This is an account of results in PubChem BioAssay.

Each structure is given as a SMILES string. Active and inactive are the calls of the source.

For assay [1], the system named is Plasmodium falciparum Sir2 (PF13_0152, Sir2A). The experiment in a line: pfSir2 binders on small-molecule microarrays, primary screen, biochemical, small-molecule microarray, 635 nm fluorescence (AID 1098).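 Note: score merges spot fluorescence intensity with its signal-to-noise ratio.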 As to conditions: small-molecule microarray binding, fluorescence 635 nm; higher = more signal.
A short description of assay [2]: small-molecule microarray binders of probe aDKK1, primary screen, biochemical, biotinylated probe, 635/667 nm fluorescence (AID 1099).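 Note: score merges 667nm spot fluorescence with signal to noise across triplicate slides; reference of the scale not given here.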 Conditions: higher = more signal.
Assay [3] can be described thus: small-molecule microarray binders of probe aCHRDL2, primary screen, biochemical, biotinylated probe, 635/667 nm fluorescence (AID 1100). Conditions: higher = more signal.
Assay [4] is described as follows: splicing luciferase reporter signal modulators, primary screen, spliceosome inhibition project, cell-based, HEK293, splice +/- reporter (AID 1101).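 Note: HEK293 cells carrying a splicing-competent luciferase reporter gene; test concentration not given here.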 Conditions: luminescence, 24 h, higher = more signal, called active from +8 up or from −8 down. For orientation: A reporter such as luciferase makes a cellular process visible.
The target of assay [5] is Fibroblast growth factor 10 (Homo sapiens) (UniProt O15520). The experiment in a line: FGF10 binders on small-molecule microarrays, primary screen, biochemical, small-molecule microarray, 635 nm fluorescence (AID 1102). Conditions: FGF10 binding, fluorescence 635 nm, higher = more signal.
Assay [6] concerns glycogen synthase kinase-3 (GSK3A per assay name; protocol says GSK3B). The experiment in a line: GSK3 binders on small-molecule microarrays, primary screen, biochemical, small-molecule microarray, 635 nm fluorescence, GSK3A (AID 1103). Note: the record names both GSK3A and GSK3B. Conditions: small-molecule microarray binding, fluorescence 635 nm; higher = more signal.
Assay [7] concerns the target Epidermal growth factor receptor (Homo sapiens) (UniProt P00533). As to the kind of experiment: EGFR binders on small-molecule microarrays, primary screen, biochemical, small-molecule microarray, 635 nm fluorescence (AID 1104).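 Note: score merges 667 nm emission intensity with spot signal to noise over triplicate slides.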 Conditions: EGFR binding, higher = more signal.
In assay [8] the target is Follistatin-related protein 3 (Homo sapiens) (UniProt O95633). The experiment in a line: FSTL3 binders on small-molecule microarrays, primary screen, biochemical, small-molecule microarray, 635 nm fluorescence (AID 1105).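 Note: score merges emission near 667 nm and signal to noise per printed spot across three slides.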 Conditions: FSTL3 binding, higher = more signal.
Assay [9] has as its target Dickkopf-related protein 1 (Homo sapiens) (UniProt O94907). As to the kind of experiment: DKK1 binders on small-molecule microarrays, primary screen, biochemical, small-molecule microarray, 635 nm fluorescence scan (AID 1106).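 Note: score merges emission near 667 nm with signal to noise over three replicate slides.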 As to conditions: DKK1 binding, higher = more signal.
Assay [10] relates to Inhibin beta A chain (activin A). As to the kind of experiment: INHBA (activin A) binders on microarrays, primary screen, biochemical, small-molecule microarray, 635 nm fluorescence scan (AID 1107).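 Note: mouse activin A protein probed at 4.33 µg/mL on printed slides; score merges bound-protein fluorescence near 667 nm with spot signal-to-noise.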 Conditions: small-molecule microarray binding, higher = more signal.

Chain of Fibroblast growth factor 10 (Homo sapiens) (O15520 whole entry, looked up): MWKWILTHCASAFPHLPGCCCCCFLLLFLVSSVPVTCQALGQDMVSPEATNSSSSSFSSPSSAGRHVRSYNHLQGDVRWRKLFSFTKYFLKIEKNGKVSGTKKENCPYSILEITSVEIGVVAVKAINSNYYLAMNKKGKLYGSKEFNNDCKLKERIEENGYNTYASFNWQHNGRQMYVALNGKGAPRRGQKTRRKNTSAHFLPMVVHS
Chain of Dickkopf-related protein 1 (Homo sapiens) (O94907 whole entry, looked up): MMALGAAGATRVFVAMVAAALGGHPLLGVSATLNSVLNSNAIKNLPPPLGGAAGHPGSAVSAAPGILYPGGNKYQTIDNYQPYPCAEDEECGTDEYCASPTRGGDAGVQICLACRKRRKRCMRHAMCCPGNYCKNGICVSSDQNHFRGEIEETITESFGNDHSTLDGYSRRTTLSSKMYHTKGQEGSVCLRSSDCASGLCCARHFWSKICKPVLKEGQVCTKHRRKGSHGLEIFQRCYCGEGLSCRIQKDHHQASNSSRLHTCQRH
Chain of Epidermal growth factor receptor (Homo sapiens) (P00533 whole entry, looked up): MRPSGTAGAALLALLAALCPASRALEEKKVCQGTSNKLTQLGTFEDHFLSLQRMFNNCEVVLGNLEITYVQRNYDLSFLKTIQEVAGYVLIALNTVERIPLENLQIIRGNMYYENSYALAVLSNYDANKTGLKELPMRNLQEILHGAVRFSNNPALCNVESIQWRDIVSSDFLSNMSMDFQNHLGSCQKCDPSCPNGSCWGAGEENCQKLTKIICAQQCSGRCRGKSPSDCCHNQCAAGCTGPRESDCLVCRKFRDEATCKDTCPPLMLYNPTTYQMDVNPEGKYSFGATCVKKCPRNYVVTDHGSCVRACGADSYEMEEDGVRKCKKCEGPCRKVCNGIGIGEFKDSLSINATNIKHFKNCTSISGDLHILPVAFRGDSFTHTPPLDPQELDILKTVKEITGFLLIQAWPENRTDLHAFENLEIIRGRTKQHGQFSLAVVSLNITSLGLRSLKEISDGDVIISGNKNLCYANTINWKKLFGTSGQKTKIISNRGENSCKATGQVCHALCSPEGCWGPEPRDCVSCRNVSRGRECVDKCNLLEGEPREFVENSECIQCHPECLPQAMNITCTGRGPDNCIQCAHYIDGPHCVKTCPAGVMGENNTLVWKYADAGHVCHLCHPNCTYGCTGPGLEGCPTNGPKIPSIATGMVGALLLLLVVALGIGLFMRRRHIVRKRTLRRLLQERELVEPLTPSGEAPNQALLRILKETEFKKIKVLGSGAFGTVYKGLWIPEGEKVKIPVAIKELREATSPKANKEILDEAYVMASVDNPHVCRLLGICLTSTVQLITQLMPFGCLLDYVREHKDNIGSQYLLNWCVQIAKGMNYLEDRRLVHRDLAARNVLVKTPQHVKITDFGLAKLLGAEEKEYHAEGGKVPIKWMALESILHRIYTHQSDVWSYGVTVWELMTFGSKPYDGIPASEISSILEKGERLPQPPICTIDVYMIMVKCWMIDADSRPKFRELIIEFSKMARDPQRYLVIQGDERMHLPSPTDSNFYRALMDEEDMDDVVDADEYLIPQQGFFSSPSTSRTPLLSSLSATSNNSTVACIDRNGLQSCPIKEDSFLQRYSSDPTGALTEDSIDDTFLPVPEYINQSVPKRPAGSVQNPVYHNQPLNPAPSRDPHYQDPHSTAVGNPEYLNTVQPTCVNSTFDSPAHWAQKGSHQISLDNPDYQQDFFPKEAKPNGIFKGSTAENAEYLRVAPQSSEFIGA
Chain of Follistatin-related protein 3 (Homo sapiens) (O95633 whole entry, looked up): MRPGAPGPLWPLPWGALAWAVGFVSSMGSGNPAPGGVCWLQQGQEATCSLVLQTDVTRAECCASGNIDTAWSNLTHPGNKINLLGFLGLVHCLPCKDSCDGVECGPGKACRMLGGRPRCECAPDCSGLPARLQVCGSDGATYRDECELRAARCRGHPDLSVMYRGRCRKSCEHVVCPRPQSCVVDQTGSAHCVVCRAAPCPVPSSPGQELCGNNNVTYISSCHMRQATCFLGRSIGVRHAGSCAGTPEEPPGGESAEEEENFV

As for `COC(=O)C(CC#Cc1ccc2c(c1)[C@]1(C(=O)N2)[C@H](c2ccc(OCCO)cc2)N2[C@H](c3ccccc3)[C@H](c3ccccc3)OC(=O)[C@H]2[C@@H]1C(=O)O)C(=O)OC`, the composite z-score in assay [1] amounted to 1.78; in assay [2] it was 1.18; in assay [3], 0.931; in [5], 0.809; in [6], 1.03; in [7] it was 0.194. In addition, the composite z-score turned out to be 0.808 in assay [8], 0.119 in assay [9] and 0.765 in assay [10]. Also, the z-score in assay [4] is -0.609 (inactive).
As to `CN(C)CCCNC(=O)[C@@]1(Cc2ccccc2I)c2ccccc2C(=O)N(Cc2ccccc2Cl)[C@H]1c1ccc(CO)cc1`, the composite z-score is 1.56 in assay [1]; 0.94 in [2]; 1.33 in [3]; 0.247 in assay [5]; 0.122 in assay [6]; -1.4 in assay [7]. In addition, the composite z-score was -0.509 in assay [8], -0.83 in [9] and 1.03 in assay [10]. In assay [4], the z-score was -3.68 (inactive).
In the case of `C/C=C/[C@@H](CCn1cc([C@H](O)c2ccccc2)nn1)[Si](C)(C)c1ccc(OC)cc1`, the composite z-score in assay [1] is 1.53; in assay [2], -0.414; in assay [3], 0.476; in [5], -0.71; in [6], -0.507; in [7], -0.849. In addition, the composite z-score in [8] was -0.748; in [9], -0.0219; in assay [10] it was 0.0838. In addition, the z-score in [4] was -0.406 (inactive).
Consider `COCCOC(=O)N1C(=O)[C@@]2(c3ccccc31)[C@H](c1ccc(OCCO)cc1)N1[C@H](c3ccccc3)[C@H](c3ccccc3)OC(=O)[C@H]1[C@@H]2C(=O)NC[C@H](O)c1ccccc1`, for which the composite z-score was found to be 1.32 in [1]; 0.161 in assay [2]; 0.568 in assay [3]; 1.2 in [5]; 0.777 in assay [6]; 0.146 in assay [7]. The composite z-score was determined as 1.38 in assay [8], 0.362 in assay [9] and 0.526 in [10]. In assay [4], the z-score is -0.353 (inactive).
`COc1ccc([Si](C)(C)[C@H]2[C@H](CC(=O)N3CCC[C@H]3CO)O[C@@]3(C(=O)N(Cc4ccc(N5C(=O)c6cccc7cccc5c67)cc4)c4ccccc43)[C@@H]2C)cc1`: the composite z-score in assay [1] worked out at 1.4; in assay [2] it was 0.184; in [3] it was 0.0075; in [5] it was 0.651; in assay [6], 1.2; in assay [7], 0.6. Moreover, the values for the composite z-score in [8], in [9] and in assay [10] were 1.35, 0.736 and 0.4, respectively. The z-score in [4] was -1.17 (inactive).
As to `COC(=O)[C@@]1(Cc2ccccc2)[C@H]2c3cc(C(=O)N4CCCC4)n(Cc4ccc(OC(F)(F)F)cc4)c3C[C@H]2CN1C(=O)c1ccccc1`, the composite z-score is 0.716 in assay [1]; 1.34 in [2]; 1.4 in assay [3]; 0.872 in assay [5]; 0.728 in assay [6]; -0.357 in [7]. Besides, the composite z-score was 0.685 in assay [8], -0.909 in [9] and 1.08 in assay [10]. For the same compound, the z-score in assay [4] is -0.286 (inactive).
With `O=C1O[C@H](c2ccccc2)[C@H](c2ccccc2)N2[C@H]1[C@@H](C(=O)N1CCN(c3ncccn3)CC1)[C@]1(C(=O)Nc3ccc(C#CCCO)cc31)[C@H]2c1ccc(OCCO)cc1`, the composite z-score in [1] was 1.66; in assay [2] it was 0.115; in [3], 0.536; in assay [5] it was 1.11; in [6], 1.28; in assay [7], 1.12. For the same compound, the results for the composite z-score in assay [8], in [9] and in assay [10] were 1.48, 0.949 and 0.463, respectively. Besides, the z-score in assay [4] was -0.0244 (inactive).
Turning to `CCOC(=O)C[C@H]1[C@H](OC(=O)c2cc3ccccc3oc2=O)[C@@H](NC(=O)c2ccc3ccccc3n2)c2cc(OCCCO)ccc2N1C(=O)c1ccc2ccccc2n1`, the composite z-score in [1] was 0.522; in assay [2], 0.273; in assay [3], -0.033; in assay [5], 1.13; in [6], 0.743; in assay [7], 0.503. The figures for the composite z-score in [8], in assay [9] and in assay [10] were 1.3, 1.01 and 0.626, respectively. Besides, in assay [4], the z-score is 0.613 (inactive).
On to `COCC(=C=CC[C@@H](O)c1ccccc1OCCO)C[C@@H](O)COCc1ccccc1`, for which the composite z-score in assay [1] was 0.72; in [2] it was 0.724; in [3], 0.167; in assay [5], 1.21; in assay [6] it was 0.732; in [7], -1.19. The composite z-score in assay [8] is -0.268; in assay [9], -0.466; in assay [10], 1.24. For the same compound, the z-score in assay [4] is -1.48 (inactive).
Consider `COCCCNC(=O)[C@@]1(Cc2ccccc2)COC(c2ccc(OCCCO)cc2)=N1`, for which the composite z-score was 1.7 in assay [1]; 0.583 in assay [2]; 1.11 in [3]; 0.505 in [5]; 0.384 in assay [6]; -0.715 in assay [7]. The composite z-score in assay [8] is -0.776; in [9], -0.688; in assay [10], 0.065. Also, in [4], the z-score was -0.37 (inactive).
In the case of `CCCCC=C[C@@H](NC(=O)CCc1ccccc1)c1ccccc1`, the composite z-score is 0.956 in assay [1]; 0.401 in assay [2]; -0.0262 in assay [3]; 0.919 in [5]; 0.869 in [6]; 0.51 in assay [7]. In addition, the composite z-score in [8] worked out at 0.188; in [9] it was 0.248; in assay [10], 0.724. For the same compound, the z-score in assay [4] is 11.9 (active).
As to `COc1ccc([Si](C)(C)[C@@H]2[C@@H](CC(=O)N(CCO)Cc3ccccc3)O[C@]3(C(=O)N(C)c4c(Br)cc(C)cc43)[C@H]2C)cc1`, the composite z-score in assay [1] was 0.717; in assay [2], -0.298; in assay [3], -0.237; in assay [5], 1.1; in assay [6], -0.27; in [7], 0.729. Besides, the results for the composite z-score in assay [8], in assay [9] and in [10] were 1.09, 0.834 and 1.02, respectively. In assay [4], the z-score is -1.92 (inactive).
